Screening results (PubChem)
Hits are enriched below; roughly 2.3% of the tested compounds scored in any of these assays.
CHO-K1 Ca PAM = nonselective activator or artifact in parental CHO-K1 calcium assay | ATP EC20, Fluo-8 calcium fluorescence; 0% at ATP EC20, 100% at ATP max | activation, % at 3 µM | actives 0.02% (n = 360,000) | AID 602247;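 active = activation above the run cutoff, the mean activation of all test compounds plus 3 SD, cut at about 40% in these data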;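 note: peak over basal fluorescence ratio in a 140 s read after ATP addition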
CHO-K1 Ca ag = M1 agonist counterscreen hit in parental CHO-K1 cells | activation, % at 3 µM | Fluo-8 calcium fluorescence; scaled to maximal ATP response, vehicle zero | actives 0.48% (n = 360,000) | AID 602248; in the data active = activation above about 15%;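 note: untransfected CHO-K1 host cells lacking M1 receptor as counterscreen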
M1 PAM = potentiates human M1 receptor response to acetylcholine; P11229; CHO-K1 hM1, Fluo-8 calcium fluorescence, ACh EC20; 0% = ACh EC20, 100% = maximal ACh; activation, % at 3 µM; actives 0.088% (n = 360,000); in the data active = activation above about 19%, passing the limit was not always enough
Target sequence (P11229 whole entry, looked up): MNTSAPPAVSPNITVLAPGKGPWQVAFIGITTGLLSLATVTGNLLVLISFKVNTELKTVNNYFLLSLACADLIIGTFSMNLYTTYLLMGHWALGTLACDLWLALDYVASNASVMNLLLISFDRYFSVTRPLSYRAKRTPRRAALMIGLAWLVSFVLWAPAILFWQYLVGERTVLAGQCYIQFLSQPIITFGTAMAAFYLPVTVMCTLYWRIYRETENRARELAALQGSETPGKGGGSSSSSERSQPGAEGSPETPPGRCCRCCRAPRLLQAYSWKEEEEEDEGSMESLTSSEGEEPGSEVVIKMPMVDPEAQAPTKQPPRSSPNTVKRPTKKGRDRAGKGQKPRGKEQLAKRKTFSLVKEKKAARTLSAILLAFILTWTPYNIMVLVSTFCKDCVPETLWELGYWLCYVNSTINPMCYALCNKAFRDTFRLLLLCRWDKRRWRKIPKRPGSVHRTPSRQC
CHRM1 agonist = agonists of human M1 muscarinic receptor; AID 588814; activation, % at 3 µM; P11229; actives 0.33% (n = 360,000); CHO-K1 hM1, Fluo-8 calcium fluorescence, agonist mode; 0% DMSO, 100% acetylcholine EC100;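 active = activation above the run's mean compound activation plus 3 SD, cut at about 16% in these data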;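 note: peak over basal fluorescence ratio within a 140 s kinetic read after compound addition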
CHO-K1 Ca antag = nonselective inhibitor or artifact in parental CHO-K1 cells; AID 602250; actives 0.6% (n = 360,000); inhibition, % at 3 µM; ATP-induced calcium, Fluo-8 fluorescence;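 active = inhibition above a per-plate cutoff, the plate's mean sample inhibition plus 3 SD, cut at about 24% in these data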;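 note: 0% = DMSO plus EC80 ATP and 100% = DMSO alone without ATP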
CHRM1 antagonist = blocks human M1 muscarinic receptor. P11229. CHO-K1 hM1, Fluo-8 calcium fluorescence, ACh EC80 antagonist. inhibition, % at 3 µM. actives 1.3% (n = 360,000);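 active = percent inhibition above its own plate's cutoff, namely the mean of that plate's compound wells plus 3 SD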;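 note: peak over basal fluorescence ratio during 140 s after agonist addition; 0% = ACh EC80 plus DMSO and 100% = DMSO alone without agonist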
* = called active by the depositor.

SMILES	CHO-K1 Ca PAM	CHO-K1 Ca ag	M1 PAM	CHRM1 agonist	CHO-K1 Ca antag	CHRM1 antagonist
CCOC(=O)C1CCCN(C(=O)CSc2ccc(NC(C)=O)cc2)C1 (stereo not drawn)	16	1	10	-3	-13	-21
CN1CCC(OC(=O)COc2ccc(Br)cc2)CC1	-5	0	-32	-13	12	31*
COCCN1CCN(C(=O)c2cc(COc3cc(C)ccc3C)on2)CC1	14	4	-1	-1	-6	-4
CCSc1nsc(NC(=O)Nc2ccccc2Cl)n1	-16	7	-13	0	28*	18
COc1cc(-c2cc(C(=O)N(C)Cc3ccccc3)c3ccccc3n2)cc(OC)c1OC	-2	5	-11	-5	6	22*
O=C(NCc1ccco1)c1ccc2c(c1)N(Cc1ccccc1)C(=O)CS2	-7	1	-28	-13	-22	24
CCN(CC)S(=O)(=O)c1cc(NC(=O)CNc2cccc(S(=O)(=O)N3CCCC3)c2)ccc1C	-4	7	-6	-1	19	29*
CC(C)c1cc2c(c(O)c1O)[C@@]13CCCC(C)(C)C1CC2OC3=O (stereo partly drawn)	-1	3	-3	1	-5	3
O=C(CCn1c(SCC(=O)NCc2ccco2)nc2ccccc2c1=O)NCCc1ccccc1	16	3	1	-3	-5	-3
FC(F)(F)Sc1ccc(NC(=S)NCc2ccccc2)cc1	-19	11	-19	3	31*	40*
CCCCN(C)CCNC(=O)CN1C(=O)CSc2ccc(S(=O)(=O)N3CCOCC3)cc21	0	0	-18	-6	-17	42*
O=C(N/N=C/c1ccccc1C(=O)O)c1cccc(S(=O)(=O)N2CCCCC2)c1	12	0	9	-4	-14	-7
Cc1cc(C)c(C#N)c(SCc2nnc(-c3ccccc3[N+](=O)[O-])o2)n1	-6	7	-34	-6	18	43*
Cc1cc(C(=O)NC2CCCc3c2cnn3-c2ccc(C)c(C)c2)n(C)n1 (stereo not drawn)	-26	13	-11	2	25*	44*
O=[N+]([O-])c1ccc(-c2nc(Nc3cccc(O)c3)c3ccccc3n2)cc1	-6	20*	2	-3	21	-4
CN(Cc1ccccc1)S(=O)(=O)c1ccc(Cl)c(C(=O)NCCCN2CCOCC2)c1	31	3	8	-7	-13	-14
CCN=C1SC(C(=O)Nc2cccc(Br)c2)CC(=O)N1CC (stereo not drawn)	-1	8	-15	-3	16	30*
O=C(NC(=S)NNC(=O)c1ccc(Cl)cc1Cl)c1cccnc1	-5	0	1	-3	11	2
COC(=O)c1cccc(NC(=O)Nc2ccc(Cl)cc2Cl)c1	-26	0	1	0	28*	-2
c1ccc2c(c1)[nH]c1c(N3CCC4(CC3)OCCO4)ncnc12	18	7	-6	2	-13	8
Cc1c(C(=O)OC(C)CCN(C)C)oc2ccccc12 (stereo not drawn)	9	1	-22	-5	-4	98*
Cc1ccc(S(=O)(=O)c2nnn3c2nc(NCCCN2CCCC2=O)c2ccccc23)cc1C	-18	2	-6	-5	-2	13
CCCNC(=O)c1ccc2nc(-c3ccccc3)c(-c3ccccc3)nc2c1	16	1	1	-4	-7	4
CN(C)Cc1csc(NC(=O)Nc2ccccc2-c2ccccc2)n1	-8	1	-20	-8	7	28*
Cc1nc(NC(=O)CSc2nc3ccccc3s2)sc1C(=O)N(C)C	6	3	25*	1	-11	-20
OC1(c2ccccc2)CN(c2ccccc2)C2=[N+]1CCS2 (stereo not drawn)	20	2	-3	-7	-4	-1
CC(Oc1cc(-c2ccccc2)cc2ccccc12)C(=O)N1CCOCC1 (stereo not drawn)	4	0	4	-2	5	-3
